Results as given in PubChem BioAssay (NCI).
About 79,000 compounds went through this panel and 15% of them were active in at least one assay; those are over-represented in the sample as a whole. Rule as the data show it: active = growth inhibition above about 70%; inactive = the rest.

Tests used:
[1] = NCI Yeast Anticancer Drug Screen. Data for the rad50 strain (AID 155);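 also: 0% = growth of vehicle-only cultures of the same strain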; conditions: S. cerevisiae rad50 strain growth inhibition; at 50.0 µM; hits give high values
In short: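 Cells are treated with compound, grown, and their growth is then scored against vehicle-only cultures of the same repair-deficient yeast strain.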

[2] = NCI Yeast Anticancer Drug Screen. Data for the mec2-1 strain (AID 157); conditions: S. cerevisiae mec2-1 strain, at 50.0 µM, hits give high values
In short: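 Compounds were applied to mec2-1 yeast cells. Their growth was then compared with that of vehicle-treated cultures to give growth inhibition.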

[3] = NCI Yeast Anticancer Drug Screen. Data for the sgs1 mgt1 strain (AID 161);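 also: 0% = growth of cultures given vehicle only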; conditions: S. cerevisiae sgs1 mgt1 strain, at 50.0 µM, hits give high values
In short: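 Yeast cells carrying a defined DNA-repair defect were exposed to test compounds. Growth inhibition was measured relative to vehicle-treated controls.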

[4] = NCI Yeast Anticancer Drug Screen. Data for the cln2 rad14 strain (AID 165);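 also: 0% = growth equal to vehicle treated cultures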; conditions: S. cerevisiae cln2 rad14 strain, at 50.0 µM, hits give high values
In short: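 Strain: cln2 rad14 yeast, altered in cell cycle control and DNA damage repair. Read-out: growth inhibition vs vehicle.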

[5] = NCI Yeast Anticancer Drug Screen. Data for the bub3 strain (AID 167); conditions: S. cerevisiae bub3 mutant strain, at 50.0 µM, hits give high values
In short: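 Part of a panel of yeast mutants defective in DNA damage repair or cell cycle regulation. Each strain is grown with compound, and inhibition is calculated relative to solvent-treated cultures.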

[6] = NCI Yeast Anticancer Drug Screen. Data for the mlh1 rad18 strain (AID 175); conditions: S. cerevisiae mlh1 rad18 strain growth inhibition; at 50.0 µM; hits give high values
In short: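 A repair-deficient yeast strain is exposed to test compound, and growth is scored relative to vehicle-treated controls.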

Measured: growth inhibition

O=C(CC(=O)c1ccccc1)Cc1ccccc1.O=C(CC(=O)c1ccccc1)Cc1ccccc1.[Cu]
inactive: [1] 60% | [2] 22.6% | [3] 55.6% | [4] 12.7% | [5] 12.2% | [6] 41.2%

Cc1nc2c(=O)[nH]c(=O)[nH]c2[nH]c1=O
inactive: [1] -20.4% | [2] -12.2% | [3] -24.6% | [4] -50.5% | [5] 2.55% | [6] -16.4%

CC(=O)c1cccc(NC(=O)/C(=N\NC(=S)NN)C2C(=O)Nc3ccccc3S2=O)c1 (configuration not stated)
inactive: [1] -3.6% | [2] -42.4% | [3] -13.1% | [4] -4.15% | [5] -1.8% | [6] -10.5%

CCCCCCCCCCCCCCCCCCCOc1ccc(OCCCCCCCCCCCC)cc1
inactive: [1] 35% | [2] -7.15% | [3] 25.9% | [4] -40.1% | [5] -1.35% | [6] -15.9%

COC(=O)c1[nH]c(=O)c(C#N)c(C(=O)OC)c1C(=O)c1cccnc1
inactive: [1] 2.95% | [2] -3.55% | [3] -5.2% | [4] 18.7% | [5] -17.4% | [6] 25.6%

O=C1N=C(c2ccccc2)C(c2ccccc2)N1 (configuration not stated)
inactive: [1] -9.3% | [2] 23.1% | [3] 12.9% | [4] -3.85% | [5] -0.4% | [6] 8.65%

C=CCOC(=O)C(C#N)C(C)CC(=O)OCC (configuration not stated)
inactive: [1] -5.65% | [2] -1.15% | [3] -22.9% | [4] -0.35% | [5] 5.25% | [6] -5.55%

O=C1CSC(c2cccc([N+](=O)[O-])c2)N1c1ccc(-n2c(-c3ccccc3)nc3ccccc3c2=O)cc1 (configuration not stated)
inactive: [1] -10.8% | [2] -17.1% | [3] 11.9% | [4] -6.8% | [5] 34% | [6] 7.25%

NC(=O)c1nnc2cc(F)c(F)cc2c1N
inactive: [1] -15.8% | [2] -20.8% | [3] -9.65% | [4] 3.8% | [5] 9.5% | [6] -16.6%

CCCCCOc1ccc(C2=C(c3ccccc3)C(=O)C(c3ccccc3)=C2c2ccccc2)cc1
inactive: [1] 40.4% | [2] 12.3% | [3] 33.5% | [4] 26.9% | [5] -3.15% | [6] 23.4%

O=C(CCl)Oc1cccc([N+](=O)[O-])c1
inactive: [1] 0.6% | [2] -11.2% | [3] -7.05% | [4] -8.45% | [5] -17.5% | [6] -20.4%

COC(=O)C(Cc1nc2ccccc2[nH]c1=O)/C(=N\NC(C)(C)C)C(=O)Nc1c(C)cc(Br)cc1C (configuration not stated)
inactive: [1] 17.2% | [2] -4.55% | [3] 5.9% | [4] -35.8% | [5] 3.7% | [6] -3%

COc1c2c(cc3c1[C@@H]1Oc4c(ccc(O)c4CC=C(C)C)[C@@H]1CO3)OC(C)(C)C=C2
inactive: [1] 45.5% | [2] 52.7% | [3] 36.9% | [4] 55.2% | [5] 44.5% | [6] 41.4%

O=[N+]([O-])c1ccc(SC2=NCCCN2)c(Cl)c1
inactive: [1] 36.7% | [2] -0.55% | [3] 33.9% | [4] 11.1% | [5] 32.6% | [6] 26.1%

CC(=O)/C(=C/n1c(=S)sc2ccccc21)C(=O)Nc1ccccc1C
inactive: [1] -3.75% | [2] 0.9% | [3] 54.4% | [4] 15.9% | [5] 9.2% | [6] 41.6%

CC1CC(=O)c2cc3oc(=O)n(C)c3cc21 (configuration not stated)
inactive: [1] -3.4% | [2] -4.15% | [3] -6.2% | [4] -20.5% | [5] 19.2% | [6] -0.45%

CCOC1CCCCO1 (configuration not stated)
inactive: [1] -24.5% | [2] -4.1% | [3] -13.4% | [4] 9.4% | [5] -13.8% | [6] -8.1%

COc1ccc(C(C#N)NNC(=O)c2ccccc2O)cc1OC (configuration not stated)
inactive: [1] 14.9% | [2] 0.85% | [3] 6.6% | [4] 4.2% | [5] 35.2% | [6] -18.9%

Nc1cc(C(F)(F)F)cc(C(F)(F)F)c1
inactive: [1] -6.2% | [2] 1.6% | [3] -0.85% | [4] 16.6% | [5] -1.4% | [6] -10.4%

CCOc1ccccc1C(=O)O
inactive: [1] 13.2% | [2] 6% | [3] 14.2% | [4] 11.4% | [5] -12.1% | [6] 11.4%

COc1cc(C[S+]2CCCC2)c(SC)cc1C[S+]1CCCC1
inactive: [1] 25.4% | [2] 50% | [3] 40.2% | [4] 27.5% | [5] 24.1% | [6] 23.1%

C/C(=N\NC(=O)C1CCCO1)c1cccc2ccccc12 (configuration not stated)
inactive: [1] 3.1% | [2] 11.5% | [3] 5.55% | [4] 17% | [5] 3.9% | [6] 3.55%

Nc1ncnc2oc(-c3ccccc3)nc12
inactive: [1] 1.3% | [2] -0.85% | [3] -6.35% | [4] -40% | [5] -4.25% | [6] 13.7%

Cc1c(O)ccc(N=O)c1O
inactive: [1] 20.4% | [2] 2.6% | [3] 18.9% | [4] 35.8% | [5] -1.6% | [6] 8.15%

Cc1ccc(NCC#N)cc1
inactive: [1] 27.1% | [2] 15.2% | [3] -1.1% | [4] -12.6% | [5] 15.4% | [6] 36.5%

O=C1CCCCc2cccc(O)c21
inactive: [1] 2% | [2] -3.85% | [3] -1.95% | [4] 24.3% | [5] 2.4% | [6] 2.1%

COc1cc(O)c(C(C)=O)c(O)c1O
inactive: [1] -20.4% | [2] -12.8% | [3] -3.1% | [4] -36.7% | [5] 4.8% | [6] 6.45%

O=C(O)C1CC1Br (configuration not stated)
inactive: [1] 9.15% | [2] -15.3% | [3] -3.65% | [4] -14.4% | [5] 2.45% | [6] 5.8%

O=C(O)C1CC2(CCC1c1ccccc1)SCCS2 (configuration not stated)
inactive: [1] 6.7% | [2] 1.15% | [3] 12.1% | [4] 13.6% | [5] 6.5% | [6] -9.85%

CCCCC(CCC)OC(=O)Nc1cccc2ccccc12 (configuration not stated)
inactive: [1] 35.1% | [2] 0.35% | [3] 3.35% | [4] -16.1% | [5] -0.15% | [6] 40%

CCOc1cc2c(cc1O)/C(=N\O)C[C@@H]1[C@@H]2CC[C@]2(C)[C@@H](O)CC[C@@H]12
inactive: [1] 31.6% | [2] 13% | [3] 57.2% | [4] 20.6% | [5] 24.2% | [6] -9.15%

Oc1cccc2c1N1CCN2CC1
inactive: [1] -2.15% | [2] 2.55% | [3] 11.2% | [4] 4.85% | [5] 9.6% | [6] 10.3%

OCC1C2C=CC(O2)[C@H]1CO (some centres not stated)
inactive: [1] 1.65% | [2] -3.75% | [3] -11.8% | [4] -27.9% | [5] -24.9% | [6] -6.95%

CC(=NNC(=S)Nc1ccc(C)cc1)c1cccc(C(C)=NNC(=S)Nc2ccc(C)cc2)n1
inactive: [1] 35.5% | [2] 14.1% | [3] 36.8% | [4] 17.4% | [5] 12.4% | [6] 23.8%

Cc1cc(=O)c2cc(Cc3ccc(N)cc3)ccc2[nH]1
inactive: [1] 8.35% | [2] -16.7% | [3] -8% | [4] 3.05% | [5] -3.45% | [6] 0.65%

CCCSc1ncnc2c1ncn2COC(=O)NC
inactive: [1] 15.1% | [2] -11.4% | [3] 5.2% | [4] 5.15% | [5] 11.3% | [6] -2.8%

CCNC(=O)COc1ccc(Cl)cc1C(C)C
inactive: [1] -2.65% | [2] 7.75% | [3] 15.4% | [4] 18.8% | [5] -0.8% | [6] 0.7%

CCN(CC)C(=O)Cn1c(C)cc2ccccc21
inactive: [1] -18.1% | [2] -18.1% | [3] 7.9% | [4] -2.75% | [5] 8% | [6] -13.6%

O=C1c2ccccc2-c2ccc([N+](=O)[O-])cc21
inactive: [1] 35.6% | [2] 5.8% | [3] -0.3% | [4] 8.65% | [5] -1.3% | [6] -2.85%

O=C(Nc1ccccc1)c1cc(S(=O)(=O)n2cc[nH]c2=O)c(S)cc1Cl
inactive: [1] 9.5% | [2] 3.6% | [3] 5.1% | [4] -5.1% | [5] 2.65% | [6] 13.2%

Clc1nc(Sc2ccc(Br)cc2)c(Cl)c(Sc2ccc(Br)cc2)n1
inactive: [1] -18.9% | [2] -2.3% | [3] 8.05% | [4] -0.8% | [5] 1.5% | [6] -17.6%

COc1cc(OC)c(NC2=CC(c3ccc(Cl)cc3)OC2=O)cc1Cl (configuration not stated)
inactive: [1] 27.3% | [2] 1.85% | [3] 12.8% | [4] -3.6% | [5] 1.4% | [6] 17.8%
